Results: PubChem BioAssay

Experiment: probe aDKK1 binding to arrayed compounds – biochemical, biotinylated probe, 635/667 nm fluorescence, primary screen (AID 1099);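 also: score merges 667nm spot fluorescence with signal to noise across triplicate slides; reference of the scale not given here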
Settings: small-molecule microarray, higher = more signal

Question: For `O=C1C2C=CC(C(O)C3CC=CCC3)N(Nc3ccccc3)C2C(=O)N1c1ccccc1` (stereo not given), which composite z-score is on record?
Answer: 1.13

Question: With `[N-]=[N+]=Nc1ccccc1C[C@@]1(C(=O)N2CCOCC2)N=C(c2ccc(OCCCO)cc2)O[C@@H]1c1ccccc1` as the compound, how does the composite z-score read?
Answer: 1.46

Question: For `CCC#CCN(Cc1ccccc1Br)[C@H](/C=C/C1CC1)[C@@H](O)Cc1ccccc1`, which composite z-score is on record?
Answer: 0.0547

Question: With `Cc1ccc(F)cc1S(=O)(=O)N[C@@H]1CCN(Cc2ccc(Br)cc2)C1` as the compound, how does the composite z-score read?
Answer: -0.16

Question: For `CC1CC/C=C\[C@H]2OC34C=CCN(C(C)C)C(=O)[C@H]3N(CCO)C(=O)[C@@H]4C2C(=O)O1` (stereo not given in full), which composite z-score is on record?
Answer: -0.163

Question: For `CCOC(=O)C[C@H]1[C@H](OC(=O)c2cc3ccccc3oc2=O)[C@@H](NC(=O)CC(C)C)c2cc(OCCCO)ccc2N1C(=O)c1ccc2ccccc2n1`, which composite z-score is on record?
Answer: -0.12

Question: For `[N-]=[N+]=Nc1ccccc1C[C@]1(C(=O)NCCN2CCOCC2)COC(c2ccc(OCCCO)cc2)=N1`, which composite z-score is on record?
Answer: 0.424

Question: For `COC(=O)[C@]1(CCS(=O)(=O)c2ccccc2)N=C(c2ccc(OCCCO)cc2)O[C@@H]1c1ccccc1N=[N+]=[N-]`, which composite z-score is on record?
Answer: 0.99

Question: For `COc1ccc(CCNC(=O)[C@@H]2c3ccccc3C(=O)N(C3CCCCC3)[C@H]2c2ccc(CO)cc2)cc1`, which composite z-score is on record?
Answer: 0.0099

Question: For `O=C(NCc1ccc(F)cc1)[C@H]1C[C@H]2C(=O)NCC(=O)N2[C@H]1c1ccc(O)cc1`, which composite z-score is on record?
Answer: 0.207

Question: Which composite z-score does the source give for `CC(c1ccccc1)C(O)C1C=CC2C(=O)N(C)C(=O)C2N1Nc1ccccc1` (stereo not given) here?
Answer: 1.04

Question: Which composite z-score does the source give for `COc1ccc(C#Cc2ccc3c(c2)[C@]2(C(=O)N3)[C@H](c3ccc(O)cc3)N3[C@H](c4ccccc4)[C@H](c4ccccc4)OC(=O)[C@H]3[C@@H]2C(=O)Nc2nc3ccccc3s2)cc1` here?
Answer: 0.223

Question: With `CC1=C2[C@@H](CCc3ccccc3)OB(O)C[C@@H]2[C@@H]2C(=O)N(C)C(=O)[C@@H]2C1` as the compound, how does the composite z-score read?
Answer: -0.232

Question: For `COc1cccc(C)c1NC(=O)O[C@H]1[C@H](OC(=O)Nc2ccc3c(c2)OCO3)[C@@H](OC(=O)Nc2ccc3c(c2)OCO3)[C@@H](OC)O[C@@H]1CO`, which composite z-score is on record?
Answer: 0.18

Question: Which composite z-score does the source give for `CC(C)N1C(=O)c2ccccc2[C@@H](C(=O)NCCN2CCOCC2)[C@@H]1c1ccc(CO)cc1` here?
Answer: -0.005

Question: Which composite z-score does the source give for `CCCCN1CC=CC23O[C@@H]4/C=C\CCCOC(=O)C4[C@H]2C(=O)N(CCO)[C@@H]3C1=O` (stereo not given in full) here?
Answer: -0.356

Question: For `CCCNC(=O)[C@@]1(C)c2ccccc2C(=O)N(c2ccc(C)cn2)[C@H]1c1ccc(CO)cc1`, which composite z-score is on record?
Answer: -0.103

Question: With `N#Cc1ccc(NN2C(C(O)c3ccc(Br)cc3)C=CC3C(=O)N(c4ccccc4)C(=O)C32)cc1` (stereo not given) as the compound, how does the composite z-score read?
Answer: 0.96

Question: With `O=C(O)[C@@H]1[C@@H]2C(=O)N(c3ccccc3)C(=O)[C@@H]2C[C@@H]1Sc1ccccc1` as the compound, how does the composite z-score read?
Answer: 0.638

Question: With `CCCNC(=O)[C@@H]1c2ccccc2C(=O)N(Cc2ccc(OC(F)(F)F)cc2)[C@H]1c1ccc(CO)cc1` as the compound, how does the composite z-score read?
Answer: 0.53

Question: For `COCCOC(=O)N1C(=O)[C@@]2(c3cc(C#CCCO)ccc31)[C@H](c1ccc(OCCO)cc1)N1[C@H](c3ccccc3)[C@H](c3ccccc3)OC(=O)[C@H]1[C@@H]2C(=O)Nc1nc2ccccc2s1`, which composite z-score is on record?
Answer: 0.901

Question: For `CN(C)C(=O)[C@]1(CCC(=O)OC(C)(C)C)N=C(c2ccc(OCCCO)cc2)O[C@@H]1c1ccccc1CN=[N+]=[N-]`, which composite z-score is on record?
Answer: -0.594

Question: With `CCCC=C(CCC)[C@@H](NS(=O)(=O)c1ccc(C(F)(F)F)cc1)c1ccccc1` as the compound, how does the composite z-score read?
Answer: -0.001

Question: Which composite z-score does the source give for `CCCCC(CC)C(O)C1C=CC2C(=O)N(C)C(=O)C2N1Nc1ccccc1` (stereo not given) here?
Answer: 0.559

Question: For `COC(=O)c1c(CC[C@@H](CO)NC(=O)N2CCC[C@H]2Cn2cc(C3(O)CCCCC3)nn2)oc(C(C)=O)c1C(=O)OC`, which composite z-score is on record?
Answer: -0.152

Question: Which composite z-score does the source give for `C=CC[C@]1(C(=O)N2CCCCC2)N=C(c2ccc(OCCCO)cc2)O[C@H]1c1ccccc1CN=[N+]=[N-]` here?
Answer: 0.258

Question: For `COC(=O)[C@@]1(Cc2ccccc2)[C@H]2c3cc(C(=O)N4CCCC4)n(CCc4ccccn4)c3C[C@H]2CN1C(=O)c1ccccc1`, which composite z-score is on record?
Answer: 0.897

Question: With `C=CCNC(=O)[C@@H]1[C@H]2C(=O)O[C@H](c3ccccc3)[C@H](c3ccccc3)N2[C@H](c2ccc(O)cc2)[C@@]12C(=O)N(C(=O)OCCOC)c1ccc(C#CC3=CCCCC3)cc12` as the compound, how does the composite z-score read?
Answer: -0.122

Question: For `COCCOC(=O)N1C(=O)[C@@]2(c3cc(C#CC4(O)CCCCCC4)ccc31)[C@H](C(=O)N1CCc3cc(OC)c(OC)cc3C1)[C@H]1C(=O)O[C@H](c3ccccc3)[C@H](c3ccccc3)N1[C@@H]2c1ccc(OCCO)cc1`, which composite z-score is on record?
Answer: -0.208

Question: For `C=C(C(=O)CC[C@H](OC(=O)c1ccccc1-c1ccccc1C(=O)O)c1cccc(OCCO)c1)C(C)C`, which composite z-score is on record?
Answer: 0.414

Question: For `CC(C)c1ccc(NN2C(C(O)c3ccc(F)cc3)C=CC3C(=O)N(c4ccccc4)C(=O)C32)cc1` (stereo not given), which composite z-score is on record?
Answer: 0.47

Question: For `[N-]=[N+]=Nc1ccccc1C[C@@]1(C(=O)NCCN2CCOCC2)N=C(c2ccc(OCCCO)cc2)O[C@@H]1c1ccccc1N=[N+]=[N-]`, which composite z-score is on record?
Answer: 0.664

Question: For `CCOC(=O)[C@@H]1CCCCN1C(=O)C(=O)OC`, which composite z-score is on record?
Answer: -0.0335

Question: With `COc1ccccc1CN1C(=O)c2ccccc2[C@](Cc2ccccc2I)(C(=O)O)[C@@H]1c1ccc(CO)cc1` as the compound, how does the composite z-score read?
Answer: 0.552

Question: For `C=C[C@@H](OC)[C@H](OC(=O)Nc1ccc(OC)cc1)c1ccc(O)c(F)c1`, which composite z-score is on record?
Answer: -0.515
